The list is not random: actives were taken first. Their share in the collection is about 3.3%.
MITF TRPM1 HTS: increases MITF-driven TRPM1 promoter luciferase signal | SK-MEL-5 TRPM1-promoter luciferase, 24 h; % of positive control, neutral wells = 0 | activation, % at 12.5 µM | 300,000 compounds, 0.75% hits | AID 588334;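 active = mean activation of at least 80% with every replicate also reaching 80%; inconclusive = mean reaches 80% but some replicate falls short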;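 also: 0% = neutral control wells and 100% = parthenolide positive control wells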
Wnt bcat act: activates Wnt/beta-catenin signaling in a reporter cell assay | activator, plate reader | 300,000 compounds, 1.2% hits | activation, % at 9.35 µM; in the data active = activation above about 30%, passing the limit was not always enough; inconclusive = no clear call, values can overlap the other calls;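 also: 0% = neutral control wells and 100% = positive control wells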
FXN GAA850 act: frataxin GAA850 promoter activation | HEK293 lucGAA850 FXN promoter luciferase reporter, 24 h; percent of 10 µM SAHA response | activation, % at 6 µM | 360,000 compounds, 0.56% hits | AID 540364;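 active = activation above the average of all compounds screened plus 3 SD, cutoff fixed separately per campaign, cut at about 7.5% in these data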;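 also: 0% = DMSO wells and 100% = 10 µM SAHA wells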
esBAF inh: inhibitors of esBAF chromatin remodeling in mouse ES cells; Bmi1-luciferase knock-in reporter, 24 h; 100% = twice the neutral-well signal; reporter increase, % at 12.5 µM; 350,000 compounds, 2% hits; AID 602393; in the data active = activation above about 40%; inconclusive = no clear call, values can overlap the other calls;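 also: 0% = median of the plate's neutral control wells and 100% = double that signal; a rise in the Bmi1 reporter signal indicates esBAF inhibition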
C2C12 statin: suppressors of simvastatin-induced myotoxicity in C2C12 myotubes; AID 602340; 330,000 compounds, 0.78% hits; rescue of ATP level, % at 7.49 µM; ATP luminescence, 48 h; scaled: DMSO 0, geranylgeraniol control 100;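 active = mean ATP rescue above about 67%, or every replicate alone reaching that limit, limit read from the data, passing the limit was not always enough; inconclusive = no clear call, values can overlap the other calls; inactive = mean under the limit and some replicate under it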;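 also: myotubes were challenged with 10 µM simvastatin during compound exposure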
Active calls of the source: *; ? = inconclusive; nt = not tested or not shown.

SMILES | MITF TRPM1 HTS | Wnt bcat act | FXN GAA850 act | esBAF inh | C2C12 statin
CC(=O)c1ccc(NC(=O)c2cc3ccccc3o2)cc1 | 31 | 39* | 3 | 39 | -8
CC(O)c1nc2ccccc2n1CCCc1ccccc1 (configuration not stated) | nt | 0 | 5 | 5 | 8
CCCc1ccc(OCc2nc(-c3ccc(NC(=O)c4cccs4)cc3)no2)cc1 | 94* | 1 | 7 | nt | nt
O=C(CNC(=O)c1cccs1)c1ccc(Cl)cc1 | 130* | 5 | 4 | 39 | 3
COc1ccc(NC(=O)c2cc(-c3ccco3)on2)cc1 | 92* | 42* | 1 | nt | nt
COc1ccc(CNc2oc(-c3ccccc3)nc2C#N)cc1 | 5 | 6 | 2 | 0 | 37
S=C(NCCc1ccccc1)Nc1cnc2ccccc2c1 | 66 | 15 | 5 | 44* | -26
CNc1ccccc1C(=O)OCC(=O)c1ccccc1 | 64 | nt | 4 | 59* | -17
CC1CCN(c2ccc(NC(=O)c3ccc(Br)o3)cc2)CC1 | 79 | ? | 3 | 56* | 0
Cc1oc2cc3c(C(=O)N4CCCCC4)c(C)oc3cc2c1C(=O)N1CCCCC1 | 43 | nt | -1 | 149* | 2
Cc1ccc(S(=O)(=O)Nc2ccc3c(c2)C(=O)N([C@@H](C)CO)C[C@@H](C)[C@H](CN(C)Cc2ccc(Cl)c(Cl)c2)O3)cc1 | nt | nt | nt | 7 | 95*
COc1ccc(NC(=O)Nc2cc(C)ccn2)cc1 | 9 | 44* | 3 | -67 | 24
O=C(CCCOc1ccc(Cl)cc1)N1CCCCCC1 | 43 | nt | 4 | 62* | 11
O=C(c1cc(-c2ccccc2Cl)on1)N1CCN(C(=O)c2ccco2)CC1 | 12 | nt | 4 | 1 | 1
O=C(C[C@@H]1CC[C@H](NC(=O)c2ccc3c(c2)OCO3)[C@H](CO)O1)NCc1ccc(Cl)cc1 | nt | nt | nt | -2 | 10
COc1ccc(-c2csc(CCn3nc(C)cc3C)n2)cc1 | 6 | 0 | 4 | nt | nt
CCNC(=O)C[C@H]1CC[C@H]2[C@@H](COC[C@@H](O)CN2C(=O)Nc2ccc3c(c2)OCO3)O1 | nt | nt | nt | 53* | -13
CCOC(=O)CN(C(=O)CSc1nnc2c(n1)[nH]c1ccc(F)cc12)c1ccccc1 | -7 | -18 | -2 | 1 | 121*
Cc1cccc(C)c1OCc1cc(C(=O)N2CCN(c3ccc(F)cc3)CC2)no1 | 65 | 1 | 4 | 45* | 8
COc1cccc(S(=O)(=O)N[C@@H]2C=C[C@@H](CC(=O)NCc3ccc(F)cc3)O[C@@H]2CO)c1 | nt | nt | nt | 3 | 2
COc1ccc(-c2cc(C(=O)NCC(C)C)no2)cc1 | 87* | nt | 2 | nt | nt
COc1cccc(/C=N/NC(=O)c2cnn(-c3ccccc3)c2N)c1 | 50 | 8 | 5 | 60* | -45
O=C(NCCc1ccccc1)c1ccc(-n2cnnn2)cc1 | 39 | 7 | -1 | 48* | -3
CC(=O)CC1(O)C(=O)N(Cc2ccccc2)c2ccccc21 (configuration not stated) | 13 | 43* | -1 | -4 | 10
CC(C)C#Cc1cnc2c(c1)C(=O)N([C@@H](C)CO)C[C@H](C)[C@@H](CN(C)C(=O)Cc1ccccn1)O2 | nt | nt | nt | -3 | -1
SMILES | MITF TRPM1 HTS | Wnt bcat act | FXN GAA850 act | esBAF inh | C2C12 statin
NC(=O)c1ccccc1NC(=O)/C=C/c1c(Cl)cccc1Cl | nt | 28 | -3 | 33 | nt
NC(=O)C1CCN(c2nc(-c3cccs3)cs2)CC1 | ? | nt | 3 | 47* | 2
Brc1ccc2[nH]c3c(c2c1)CCC3 | 4 | 1 | 0 | -5 | -4
COc1cccc(/C=C2\N=C3CCCCCN3C2=O)c1 | -1 | 36* | 4 | 3 | -8
CCCNC(=O)[C@@H]1[C@@H](CO)[C@@H]2Cn3c(cccc3=O)[C@H]1N2Cc1ccccc1 | nt | nt | nt | 1 | -15
O=C(c1ccc2nc[nH]c2c1)N1CCN(c2cccc(C(F)(F)F)c2)CC1 | 14 | 3 | 0 | nt | nt
O=C(COC(=O)/C=C/c1ccccc1)NCCC1=CCCCC1 | 10 | -2 | -1 | nt | nt
CC(C)(C)OC(=O)N1CCC(CC2CC(c3ccccc3)=NO2)(C(=O)O)CC1 (configuration not stated) | -5 | 1 | -1 | -6 | 7
CCOC(=O)c1sc(NCC2CCCO2)nc1C (configuration not stated) | 22 | 2 | 2 | 30 | 113*
Cc1ccc(NC(=O)CCC(=O)NNC(=O)C(C)(C)C)c(C)c1 | 6 | 40* | 2 | nt | nt
CC(C)CC#Cc1cnc2c(c1)C(=O)N([C@H](C)CO)C[C@@H](C)[C@@H](CN(C)C(=O)Cc1cccnc1)O2 | nt | nt | nt | -5 | -8
O=C(C[C@H]1C[C@H]2c3cc(NC(=O)c4cccnc4)ccc3O[C@H]2[C@@H](CO)O1)NCCN1CCCCC1 | nt | nt | nt | 1 | -2
COc1cccc(C(=O)Nc2ccc3c(c2)C(=O)N(C)[C@@H]2CC[C@H](CC(=O)NCc4ccccc4F)O[C@H]2CO3)c1 | nt | nt | nt | 2 | 2
CO[C@@H]1CN(C)C(=O)c2ccc(NS(=O)(=O)c3ccc(C)cc3)cc2OC[C@H](C)N(C(=O)NC(C)C)C[C@@H]1C | nt | nt | nt | -3 | 10
CNC(=O)C[C@@H]1CC[C@H]2[C@H](COc3ccc(NC(=O)C(C)C)cc3C(=O)N2C)O1 | nt | nt | nt | 0 | -5
COc1ccc(NC(=O)Nc2ccc(F)c(Cl)c2)cc1 | 127* | 45* | 3 | nt | nt
C[C@@H]1CCCCO[C@@H](CN(C)S(=O)(=O)c2ccc(Cl)cc2)[C@H](C)CN([C@H](C)CO)C(=O)c2cc(NS(=O)(=O)c3cccs3)ccc2O1 | nt | nt | nt | -4 | nt
O=C(Nc1ccccc1)Nc1ccc(Br)c(Cl)c1 | 9 | -2 | -1 | 75* | -30
O=c1oc(/C=C/c2ccco2)nc2sc3c(c12)CCC3 | 82* | -4 | 1 | -11 | 8
O=c1oc2ccccc2cc1NCc1ccccc1O | 96* | 20 | 2 | 63* | 18
C/C(=N\NC(=O)COc1ccc(C(C)(C)C)cc1)c1ccccc1 | 25 | 0 | 3 | 0 | -4
O=C(Nc1nc2ccccc2[nH]1)C1CCC1 | 57 | 10 | 5 | 37 | 3
Cc1ccccc1N1C(N)=NC(N)=NC1(C)C | 1 | -1 | 2 | -11 | -5
Cc1ccc(-c2nn(-c3ccccc3)cc2CO)cc1 | 69 | 14 | 7 | 90* | -4
O=C(C[C@@H]1CC[C@H]2[C@@H](COC[C@@H](O)CN2S(=O)(=O)c2ccc(Cl)cc2)O1)NCCN1CCCC1 | nt | nt | nt | -3 | -10
